# High-throughput results deposited in PubChem by several laboratories.
# Shown are actives, neighbours in structure and some others; about 4.7% of the full set was active somewhere.
# tim23-1 inh: growth inhibitors of tim23-1 mutant yeast, primary screen, luminescence, uHTS; S. cerevisiae tim23-1 growth, BacTiter-Glo luminescence, 24 h; inhibition, % at 20 µM; 330,000 tested, 1.3% active; AID 463212, 2010;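 active means growth inhibition of the mutant yeast at or above 50%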;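 further: temperature-sensitive mutant grown at 25 °C; plate controls were DMSO-treated mutant yeast for no effect and medium wells lacking yeast for full effect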
# tim10-1 inh: growth inhibitors of tim10-1 mutant yeast, primary screen, luminescence, uHTS. S. cerevisiae tim10-1 ts strain growth, BacTiter-Glo, 24 h. inhibition, % at 20 µM. 330,000 tested, 2.2% active. AID 463190, 2010;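 active means inhibition of at least 40%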;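 further: mutant grown at 25 °C; 0% = DMSO wells with yeast and 100% = wells holding no yeast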
# SKKanGAS inh: S. pyogenes SKKanGAS growth inhibitors in kanamycin, primary screen, streptokinase expression inhibitor project, SKKanGAS strain, BacTiter-Glo luminescence. 6 h. inhibition, % at 7.5 µM. 300,000 tested, 1.3% active;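 active means mean replicate score, as percent of positive control median, at least 50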;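 further: strain carries kanamycin resistance gene driven by streptokinase promoter and grows in 40 µg/ml kanamycin; loss of luminescence reflects streptokinase promoter inhibition or plain growth inhibition; 0% = median of DMSO wells and 100% = positive control at its reference dose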
# ATG4B inhibitor: ATG4B protease inhibitors, primary screen, biochemical, fluorescence, uHTS. Cysteine protease ATG4B (Homo sapiens), Q9Y4P1. ATG4B cleavage of LC3-PLA2, NBD-HPC fluorescence, 1 h. inhibition, % at 8.33 µM. 340,000 tested, 0.51% active. AID 504462, 2011; in the data active means inhibition above about 40%
# Target sequence (Q9Y4P1 whole entry, looked up): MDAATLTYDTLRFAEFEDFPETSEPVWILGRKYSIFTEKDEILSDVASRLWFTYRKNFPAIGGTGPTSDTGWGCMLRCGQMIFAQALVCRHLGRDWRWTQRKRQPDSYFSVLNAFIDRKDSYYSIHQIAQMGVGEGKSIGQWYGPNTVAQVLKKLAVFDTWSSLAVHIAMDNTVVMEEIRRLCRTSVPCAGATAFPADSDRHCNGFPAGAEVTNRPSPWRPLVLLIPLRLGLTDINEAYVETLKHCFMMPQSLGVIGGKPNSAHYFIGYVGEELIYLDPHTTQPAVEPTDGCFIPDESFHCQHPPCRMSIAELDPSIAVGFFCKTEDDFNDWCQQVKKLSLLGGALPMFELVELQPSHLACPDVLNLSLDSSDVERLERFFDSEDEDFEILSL
# TIM10 inh: growth inhibitors of isogenic TIM10 control yeast, primary screen, counter-screen for tim10-1 yeast inhibitor project, luminescence, uHTS | 330,000 tested, 1.4% active | AID 463195, 2010 | inhibition, % at 10 µM | S. cerevisiae TIM10 strain growth, BacTiter-Glo luminescence, 24 h;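 active means inhibition of 40% or more at the single tested concentration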;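 further: wild-type TIM10 isogenic control strain grown at permissive 25 °C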
# PfHsp90 set2: growth inhibition of PfHsp90-expressing yeast, primary screen, antimalarial PfHsp90 inhibitor project, S. cerevisiae, BacTiter-Glo luminescence, single point, set 2. BacTiter-Glo ATP, 48 h; yeast lacking PDR1 and PDR3 efflux regulators. inhibition, % at 9.4 µM. 310,000 tested, 0.32% active. AID 504621, 2011;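 active means every replicate shows inhibition above about 80%, whatever the replicate mean, limit read from the data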;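 further: 0% = DMSO neutral controls and 100% = 20 µM radicicol positive controls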
# tim10-1 conf: growth inhibitors of tim10-1 mutant yeast, confirmation, single concentration, luminescence, S. cerevisiae | shares compounds with tim10-1 inh | 7,400 tested, 56% active | S. cerevisiae tim10-1 ts strain growth, BacTiter-Glo, 24 h | inhibition, % at 20 µM;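 active means inhibition of yeast growth at or above a set limit in either of two repeat tests at 20 µM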;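 further: tim10-1 mutant grown at permissive 25 °C to find synthetic lethal compounds; 0% = DMSO yeast wells and 100% = medium wells without yeast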
# TIM10 conf: growth inhibitors of wild-type TIM10 yeast, confirmation, counter-screen for tim10-1 synthetic lethality project, single concentration, luminescence, S. cerevisiae | inhibition, % at 10 µM | S. cerevisiae tim10 strain growth, BacTiter-Glo luminescence, 24 h | shares compounds with TIM10 inh | AID 463215, 2010 | 4,600 tested, 63% active;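 active means inhibition of yeast growth at or above a set limit in either of two replicates at 10 µM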;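 further: this counterscreen used the strain with wild-type TIM10; 0% = yeast with DMSO and 100% = medium wells lacking yeast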
# The depositor's hits bear a star; nt = not tested or not shown.
SMILES,tim23-1 inh,tim10-1 inh,SKKanGAS inh,ATG4B inhibitor,TIM10 inh,PfHsp90 set2,tim10-1 conf,TIM10 conf
COC(=O)CCC(=O)c1oc2ccc(Br)cc2c1N,45,41*,2,2,44*,nt,34*,31*
Cc1nc([N+](=O)[O-])c(Br)n1CC(=O)c1ccc(Br)cc1,40,48*,-10,3,40,nt,35*,40*
O=C(/C=C/c1ccccc1)Nc1ncn[nH]1,41,49*,-8,4,53*,23,56*,48*
CC(C)c1cc(C(=O)N2CCCC(Nc3ccc(F)cc3)C2)n[nH]1 (stereo not given),0,7,18,3,2,6,nt,nt
O=C(COC(=O)c1ccc([N+](=O)[O-])s1)NC(=O)NCc1ccccc1,-50,70*,9,-21,70*,2,52*,71*
CSC1=NSC2=NC(=O)/C(=C/c3coc4ccccc4c3=O)C(=N)N12,nt,nt,nt,13,nt,-20,nt,nt
COc1ccc2c(C)nc(Nc3nc(C)c(C)c(=O)[nH]3)nc2c1,49,71*,31,0,66*,-9,61*,50*
Nc1nn2cc(-c3ccccc3)nc2c2ccccc12,30,56*,2,-13,56*,nt,53*,49*
NNc1nc2sc3c(c2c(=O)n1-c1ccccc1)CCCC3,-13,49*,17,7,57*,-2,39*,67*
COc1cccc(/C=N/Nc2ncnc3scc(-c4ccccc4)c23)c1OC,38,46*,7,-11,40*,-31,43*,31*
Oc1ccccc1/C=N/n1c(COc2ccccc2)n[nH]c1=S,42,37,-3,-2,13,-6,nt,nt
O=C1c2cccc3c([N+](=O)[O-])ccc(c23)C(=O)N1Cc1cccnc1,nt,nt,9,-7,nt,-5,nt,nt
COc1cc(/C=N/NC(=O)C(=O)/C=C2\NC3(CCCC3)Cc3ccccc32)ccc1O,45,52*,21,26,47*,-26,22,4
CNC(=O)C(=O)Nc1ccc2c(c1)N(S(=O)(=O)c1cccs1)CCC2,30,25,-6,-11,22,nt,nt,nt
Cc1ccccc1NC(=O)CN1C(=O)S/C(=C\c2cccn2-c2cccc(C(=O)O)c2)C1=O,-6,-6,3,27,-19,nt,nt,nt
O=c1c2ccccc2nc(/C=C/c2ccc([N+](=O)[O-])o2)n1CCCO,-16,86*,50*,-9,59*,-22,83*,22
Cc1cc(C)cc(NC(=O)c2ccc([N+](=O)[O-])o2)c1,-24,49*,25,-5,83*,-58,34*,82*
O=S1(=O)N=C(N2CCCC2)c2ccccc21,-7,6,-4,3,0,-5,nt,nt
CC1(C)CC(/C=C/c2ccccc2)=Nc2ccccc2N1,46,49*,-8,10,67*,2,54*,58*
Cc1c(Cl)c([N+](=O)[O-])nn1CCCC(=O)O,20,-13,4,-3,0,9,nt,nt
CCc1ccc(Nc2nnc(SCC(=O)N(C)CC(=O)Nc3ccccc3CC)s2)cc1,17,9,-6,14,5,-21,nt,nt
COc1ccccc1NS(=O)(=O)c1ccc(NC(=O)c2[nH]nc(OC)c2[N+](=O)[O-])cc1,9,-27,nt,3,12,9,nt,nt
O=C(COC(=O)c1ccc([N+](=O)[O-])s1)NCCc1ccccc1,49,50*,nt,-12,46*,-9,47*,57*
CC1CCC2C(C1)c1sc(=O)[nH]c1SC2(C)C (stereo not given),24,51*,-2,-1,41*,-187,41*,41*
CCCCOC(=O)CSCC(=O)N1N=C(c2cccs2)CC1c1ccc(F)cc1 (stereo not given),32,32,9,3,30,-16,nt,nt
SMILES,tim23-1 inh,tim10-1 inh,SKKanGAS inh,ATG4B inhibitor,TIM10 inh,PfHsp90 set2,tim10-1 conf,TIM10 conf
COc1cc(C2=NOC(C(=O)N3CCN(c4ccc(F)cc4)CC3)C2)cc(OC)c1OC (stereo not given),41,41*,0,-11,46*,19,40*,40*
Cc1ncc(CSCC(=O)Nc2cc(C(F)(F)F)ccc2Cl)c(CO)c1O,-4,21,4,3,3,-12,nt,nt
CC1CCN(c2nc3nonc3nc2Nc2ccc(F)cc2)CC1,35,41*,2,-4,45*,-22,44*,26
Cc1ccc(C)c(-n2c(C)cc(/C=N/NC(=O)c3c(C)nc4cc(C)ccn34)c2C)c1,39,53*,14,3,42*,nt,32,27
O=C(Nc1ccc2nsnc2c1)c1cccs1,19,16,-3,-2,18,9,nt,nt
Cc1ccc(-c2onc3ccc(C4OCCO4)cc23)cc1,29,0,nt,-10,18,6,nt,nt
CC1CCN(C(c2ccc(N(C)C)cc2)c2nnnn2Cc2ccc(F)cc2)CC1 (stereo not given),41,39,-4,-6,27,12,nt,nt
S=c1[nH]nc(COc2ccccc2)n1/N=C/c1ccc(Br)s1,43,47*,25,3,46*,-20,34*,49*
N/C(=N\OC(=O)c1cccnc1)c1ccc(Cl)cc1Cl,41,44*,-19,-1,41*,-2,41*,21
CCc1nc2cc(C)nn2c2nc3ccccc3n12,17,6,-3,-5,10,26,nt,nt
Cc1cc(NCCOCCO)n2ncc(-c3ccc(Cl)cc3)c2n1,36,57*,-6,-12,42*,-12,44*,50*
CC(C)c1ccc(/C=C(\c2nc3ccccc3[nH]2)S(=O)(=O)c2ccccc2)cc1,45,54*,6,-11,46*,-9,47*,37*
O=C(CSc1ccc([N+](=O)[O-])cc1)Nc1cccc(S(=O)(=O)Nc2ccccc2F)c1,-1,14,13,-14,-1,15,nt,nt
O=S(=O)(CCN(CCS(=O)(=O)C(F)(F)F)CC1CCCO1)C(F)(F)F (stereo not given),35,50*,4,-11,45*,-15,41*,26
O=C(/C=C/c1ccccc1Cl)NCc1ccccc1,11,15,0,25,1,1,nt,nt
